Compounds with a hit are over-represented: about 3.3% of the library has one in this group of screens.
Statin myotox sup – suppression of simvastatin myotoxicity | C2C12 myotubes + simvastatin, ATP luminescence, 48 h; scaled: DMSO 0, geranylgeraniol control 100 | rescue of ATP level, % at 7.49 µM | 0.78% of 330,000 active;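 active = mean ATP rescue above about 67%, or every replicate alone reaching that limit, limit read from the data, passing the limit was not always enough; inconclusive = no clear call, values can overlap the other calls; inactive = mean under the limit and some replicate under it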;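 also: myotubes were challenged with 10 µM simvastatin during compound exposure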
GAA850 FXN act – activators of GAA850 frataxin (FXN) promoter | 0.56% of 360,000 active | AID 540364 | HEK293 lucGAA850 FXN promoter luciferase reporter, 24 h; percent of 10 µM SAHA response | activation, % at 6 µM;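 active = activation above the average of all compounds screened plus 3 SD, cutoff fixed separately per campaign, cut at about 7.5% in these data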;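 also: 0% = DMSO wells and 100% = 10 µM SAHA wells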
MITF act – activators of MITF-driven TRPM1 promoter activity in SK-MEL-5 cells. activation, % at 12.5 µM. SK-MEL-5 TRPM1-promoter luciferase, 24 h; % of positive control, neutral wells = 0. 0.75% of 300,000 active;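 active = mean activation of at least 80% with every replicate also reaching 80%; inconclusive = mean reaches 80% but some replicate falls short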;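 also: 0% = neutral control wells and 100% = parthenolide positive control wells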
Wnt act – activates Wnt/beta-catenin signaling in a reporter cell assay; activation, % at 9.35 µM; AID 743398; 1.2% of 300,000 active; activator, plate reader; in the data active = activation above about 30%, passing the limit was not always enough; inconclusive = no clear call, values can overlap the other calls;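 also: 0% = neutral control wells and 100% = positive control wells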
esBAF inh – SWI/SNF esBAF complex inhibition | mouse ES cells, Bmi1-luciferase knock-in reporter, 24 h; 100% = twice the neutral-well signal | reporter increase, % at 12.5 µM | 2% of 350,000 active | AID 602393; in the data active = activation above about 40%; inconclusive = no clear call, values can overlap the other calls;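 also: 0% = median of the plate's neutral control wells and 100% = double that signal; a rise in the Bmi1 reporter signal indicates esBAF inhibition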
* = called active by the depositor; ? = inconclusive; . = no result shown.

SMILES	Statin myotox sup	GAA850 FXN act	MITF act	Wnt act	esBAF inh
COc1ccc(NC(=O)Nc2ccc3c(c2)C(=O)N([C@@H](C)CO)C[C@H](C)[C@@H](CN(C)C(=O)Nc2ccccc2)OCCCC[C@H](C)O3)cc1	-1	.	.	.	2
O=C(C[C@@H]1CC[C@@H]2[C@H](COC[C@H](O)CN2C(=O)c2ccccc2)O1)Nc1ccc(-c2ccccc2)cc1	-15	.	.	.	1
CN(C)C(=O)C[C@H]1C=C[C@H](NC(=O)C2CCC2)[C@H](CO)O1	-14	.	.	.	0
CCOC(=O)CSc1nc(N)c(C#N)c(-c2cccs2)c1C#N	-3	4	-4	.	-3
CCC(=O)N1C[C@@H](C)[C@H](OC)CN(C)C(=O)c2cc(NC(=O)C3CC3)ccc2OC[C@@H]1C	-3	.	.	.	1
O=C(NCC1CC1)Nc1ccc(Cl)cc1	-6	1	?	12	68*
CN1CCN(C2=Cc3ccccc3Sc3cc(F)ccc32)CC1	110*	2	37	0	-7
O=C(c1ccco1)N1CCN(c2ncnc3c2oc2ccccc23)CC1	11	6	.	.	58*
CO[C@@H]1CN(C)C(=O)c2cc(NS(=O)(=O)c3ccccc3)ccc2OC[C@H](C)NC[C@H]1C	11	.	.	.	-4
Cc1ccc(-c2nnc(-c3cc(C)on3)o2)cc1	-2	0	49	49*	-7
O=C(C[C@@H]1CC[C@H](NC(=O)Nc2cc(F)ccc2F)[C@@H](CO)O1)NCCCN1CCOCC1	-2	.	.	.	1
COc1ccc2nc(SCC(=O)C(C)(C)C)[nH]c2c1	.	3	51	41*	.
C[C@@H]1CN([C@@H](C)CO)S(=O)(=O)c2ccc(/C=C/c3ccccc3)cc2O[C@H]1CN(C)C(=O)c1ccc2c(c1)OCO2	13	.	.	.	-4
CCCCCn1c(=O)c(C(=O)c2ccccc2)nc2ccccc21	121*	0	-5	0	-2
CCN1C(=S)SC(=O)C1=C1C=C(C)OC(C)=C1	3	2	91*	.	.
CCCC(=O)Nc1ccc(NC(=O)c2ccco2)c(OC)c1	-25	6	88*	16	63*
N#C/C(=C\c1ccc(Sc2ccccc2)o1)c1nc2ccccc2[nH]1	.	5	121*	-3	.
O=C(NC(=S)Nc1ccc(F)cc1)c1ccc2c(c1)OCCO2	.	3	61	?	.
COc1ccc(NC(=O)c2ccc(NC(=O)c3ccncc3)cc2)cc1	-63	-1	3	-2	-2
Cc1cccc(N2CCN(C(=O)CNC(=O)c3ccccc3)CC2)c1C	5	0	.	8	50*
CC(=O)c1ccc(OCc2ccccc2)c(C)c1O	-7	4	77	31*	69*
CC1(C)CC(=O)C=C(c2ccc(-c3ccc(S(C)(=O)=O)cc3)cc2)C1=O	-8	-2	.	-1	65*
CC(C)NC(=O)N[C@H]1CC[C@@H](CC(=O)N2CCCCC2)O[C@@H]1CO	6	.	.	.	-2
COc1ccc(-c2cn(Cc3ccc4ccccc4c3)nn2)cc1	32	2	20	2	20
CCOCC(=O)NCc1ccc2c(c1)OCO2	76*	1	-18	.	-5
SMILES	Statin myotox sup	GAA850 FXN act	MITF act	Wnt act	esBAF inh
O=C(NNC(=S)Nc1ccc(Cl)cc1)c1ccccc1	-3	6	32	0	31
Nc1ccc(N=Nc2ccccc2O)c(N)c1	.	2	.	49*	.
O=C(Nc1ccccc1)c1ccc(-c2ccc(Br)cc2)o1	-13	-1	.	33*	7
O=C(c1cc(COc2ccc(F)cc2Cl)on1)N1CC2C[C@@H]3CC1C[C@H](C2)C3	-13	6	38	15	59*
COc1c(C(=O)Nc2ccc(Br)cn2)ccc2ccccc12	-9	5	67	29	49*
c1ccc(CN2CCN(c3nc4ccccc4s3)CC2)cc1	2	3	77	40*	?
O=C(Nc1nc2ccccc2s1)c1cnccn1	11	1	-7	.	-20
CO[C@@H]1CN(C)C(=O)c2ccc(NS(C)(=O)=O)cc2OC[C@H](C)N(C(=O)NC(C)C)C[C@@H]1C	4	.	.	.	-6
CC(=O)N(C)C[C@@H]1Oc2ncc(C#Cc3ccncc3)cc2C(=O)N([C@@H](C)CO)C[C@H]1C	19	.	.	.	-3
N#CCC(=O)Nc1ccc(C(=O)OCC(=O)c2ccc3c(c2)OCCO3)cc1	3	0	43	27	68*
CNC(=O)C[C@H]1CC[C@@H]2[C@H](COC[C@@H](O)CN2C(=O)Nc2ccc3c(c2)OCO3)O1	-8	.	.	.	9
COc1cccc2cc(C(=O)OCC(=O)NC3CCCC(C)C3C)c(=O)oc12 (configuration not stated)	-1	2	56	-4	64*
CC(C)(C)n1cnc2cc(NCc3cccs3)ccc21	1	3	63	5	52*
O=C(Nc1ccc(Cl)cc1)C1C2CCCCC21 (configuration not stated)	0	3	.	20	72*
CCOC(=O)C(C(=O)OCC)c1cc(Br)c2noc3c2c1C(=O)c1ccccc1-3	.	2	-95	.	.
Cc1nn(-c2ccccc2)c(C)c1C(=O)NCCc1ccccc1	1	5	88*	-4	24
CC(=O)N1c2ccc(S(=O)(=O)N(C)CC(=O)NCc3ccccc3)cc2CC1C (configuration not stated)	15	-1	-4	-1	4
C[C@@H]1CN([C@@H](C)CO)C(=O)c2cc(NC(=O)Cc3ccccc3)ccc2O[C@@H](C)CCCCO[C@H]1CN(C)CC1CCCCC1	.	.	.	.	-3
O=C(Cc1cccs1)Nc1nnc(Cc2ccccc2)s1	121*	0	26	-5	-6
COc1ccccc1-c1noc(-c2cc(OC)c(OC)c(OC)c2)n1	-10	3	.	.	4
COc1ccc(S(=O)(=O)Nc2ccc3c(c2)OCCO3)cc1Cl	114*	-2	-8	.	11
CCOC(=O)N1CCN(C(=O)c2ccc3c(=O)n(CCC4=CCCCC4)c(=S)[nH]c3c2)CC1	94*	0	-2	-6	4
Cc1ccc(C(=O)Nc2ncccc2S(=O)(=O)c2ccccc2)cc1	3	4	100*	20	113*
CCc1c(C(=O)Nc2ccc(C)c(C)c2)[nH]c(C)c1C(C)=O	0	3	88*	12	71*
CCC(=O)N(C)C[C@H]1Oc2cc(-c3cccc(OC)c3)ccc2S(=O)(=O)N([C@@H](C)CO)C[C@H]1C	-14	.	.	.	-6
SMILES	Statin myotox sup	GAA850 FXN act	MITF act	Wnt act	esBAF inh
COc1ccc(-c2ccc3c(c2)O[C@H](CN(C)C)[C@@H](C)CN([C@@H](C)CO)S3(=O)=O)cc1	2	.	.	.	-3
C[C@H]1CN([C@@H](C)CO)C(=O)c2cc(NS(=O)(=O)c3ccc(Cl)cc3)ccc2O[C@H]1CN(C)CC1CCCCC1	-11	.	.	.	-3
CCn1c2ccccc2c2nc3cc(OC)c(OC)cc3nc21	2	2	.	14	49*
COc1cccc(Nc2nc(-c3sc(N)nc3C)cs2)c1	.	0	31	3	.
Cc1ccc(S(=O)(=O)Nc2ccc3c(c2)CC(=O)N([C@@H](C)CO)C[C@@H](C)[C@H](CN(C)Cc2ccc(-c4ccccc4)cc2)O3)cc1	103*	.	.	.	2
COc1cccc(C(=O)Nc2ccc(-n3nncc3C(C)(C)C)cc2)c1	.	0	-3	1	.

High-throughput results: PubChem BioAssay, several laboratories
